From PubChem BioAssay (NCATS)
Values without a mark were called inactive. Inconclusive results are not listed. Where a call stands in place of a potency, no number is given. Active and inactive are the calls of the source. Unless noted, calls follow the shape of the dose curve; as a rule, active = well fitted curve in the direction sought with a large enough effect; inconclusive = small, poorly fitted or top-dose-only effect, or another doubt; inactive = no such curve, though single readings can be large; an effect the other way counts as inactive or inconclusive.

Key:
[1] = target: Tumor susceptibility gene 101 protein (Homo sapiens) (UniProt Q99816); test: qHTS Validation Assay for Iinhibitors of HIV-1 Budding by Blocking the Interaction of PTAP/TSG101 (AID 485342; calls by dose curve)
Outline: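 Tsg101 binding domain (10 uM final) in pH 7.5 HEPES/NaCl/Tween 20/EDTA/TCEP buffer was mixed with pin-transferred compounds, then FITC-labeled PTAP peptide (50 nM final) was added; after 20 min at r.t., fluorescence polarization was read.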

[2] = qHTS Validation Assay to Find Inhibitors of Chronic Active B-Cell Receptor Signaling (AID 485345; active = well fitted curve in the direction sought with a large enough effect in the main read-out, with a control signal flat, not every such curve was filed as active)
Outline: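 Read-out: ratio of filter-corrected green (IkappaBalpha fusion) to red (native) luciferase signal in doxycycline-induced TMD8 cells after 4 h at 37C. Titration spanned 46 uM–3 nM; Data were normalised to basal cells and 10 uM MG-132 wells.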

[3] = target: Beta-2 adrenergic receptor (Homo sapiens) (UniProt P07550); test: qHTS validation assay of beta-arrestin-biased ligands of beta2-adrenergic receptor (AID 485366)
Outline: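 Screening used a titration range of up to 46 microM in a beta-arrestin recruitment Tango luciferase assay. Cells in 1% FBS medium were treated 18 hr at 37 degrees C, and luminescence was normalized to %Activity.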

[4] = target: ATP-dependent 6-phosphofructokinase (Trypanosoma brucei brucei) (UniProt O15648); test: qHTS Validation Assay to Find Inhibitors of T. brucei phosphofructokinase (AID 485368)
Outline: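 PFK-generated ADP was measured after 45 min at room temperature using ADP-Glo. The reaction contained 0.5 mM F6P and 0.1 mM ATP.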

[5] = Quantitative high throughput screen for delayed death inhibitors of the malarial parasite plastid, 96 hour incubation (AID 488745); also: nearly all actives have a fitted effect of over 70% in size; also: potency is read from the fitted curve at half-maximal effect
Outline: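 Decreased firefly luciferase luminescence indicates inhibited growth of reporter-integrated P. falciparum after two generations (96 h, 37 C, 5% CO2). Infected erythrocytes at 0.1% parasitemia, 2% hematocrit, in Albumax-supplemented RPMI 1640.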

[6] = target: Thioredoxin reductase 1, cytoplasmic (Rattus norvegicus) (UniProt O89049); test: qHTS Assay for Substrates of Mammalian Selenoprotein Thioredoxin Reductase 1 (TrxR1) (AID 488772);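 also: series mostly up to about 57 µM; a drop in NADPH fluorescence below the no-compound background marks a TrxR1 substrate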
Outline: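 In this dual-purpose format, potential substrates are identified from the first fluorescence read after selenite addition, not from the 8-minute delta. Rat enzyme is preincubated with NADPH and then with compound at ~22 deg C.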

[7] = target: Thioredoxin reductase 1, cytoplasmic (Rattus norvegicus) (UniProt O89049); test: qHTS Assay for Inhibitors of Mammalian Selenoprotein Thioredoxin Reductase 1 (TrxR1) (AID 488773); settings: Potency: inhibition;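 also: drop in NADPH fluorescence over an 8 min run after selenite addition; series mostly up to about 57 µM; nearly all actives have a fitted effect of over 40% in size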
Outline: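 Inhibition is scored from the loss of NADPH fluorescence between first and last reads of an 8-min kinetic run. Selenite (400 uM) was the substrate, added after 15 min compound preincubation at room temperature.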

[8] = target: Flap endonuclease 1 (Homo sapiens) (UniProt P39748); test: qHTS Validation Assay for the Inhibitors of Human Flap endonuclease 1 (FEN1) (AID 488816)
Outline: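 qHTS format: compounds and 10 nM FEN1 incubated 15 min at room temperature before adding 50 nM substrate. Cleavage followed by reads at 0 and 15 min; normalized data fitted to a four-parameter Hill curve.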

[9] = target: M-phase phosphoprotein 8 (Homo sapiens) (UniProt Q99549); test: qHTS Validation Assay for Inhibitors for MPP8 Chromodomain Interactions with Methylated Histone Tails (AID 488949);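 also: AlphaScreen signal from MPP8 chromodomain bound to biotinylated H3K9me3 peptide; top concentration of the series differs between compounds; nearly all actives have a fitted effect of over 55% in size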
Outline: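 MPP8 (50 nM) was preincubated with biotinylated H3(1-18)K9me3 peptide (50 nM) in PBS pH 7.4, 0.01% Tween-20 for 30 min at room temperature, then with compounds for 30 min; binding was detected by AlphaScreen.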

[10] = target: Chromobox protein homolog 1 (Homo sapiens) (UniProt P83916); test: qHTS Validation Assay for Inhibitors of HP1-beta Chromodomain Interactions with Methylated Histone Tails (AID 488953); also: nearly all actives have a fitted effect of over 50% in size; also: potency is read from the fitted curve at half-maximal effect
Outline: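 AlphaScreen proximity signal from streptavidin donor and nickel chelate acceptor beads (final 10 ug/mL) after 30 min dark incubation. Compounds had 30 min at room temperature with preformed complex of 50 nM HP1-beta and 50 nM b-H3(1-18)K9me3 in PBS pH 7.4 with 0.01% Tween-20.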

[11] = target: Methanococcus maripaludis chaperonin (MmCpn) (UniProt Q6LX38); test: High-Throughput Screening for Modulators of Cytosolic Chaperonin Activity: MmCpn Primary Screen (AID 488978);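 also: 50 nM MmCpn enzyme hydrolysing 30 µM ATP at 37 °C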
Outline: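 MmCpn (50 nM final) was preincubated with compound 5 min at RT, then 30 uM ATP (final) was added and the reaction ran 10 min at 37C. ADP produced was detected by Transcreener HTRF (ex 320 nm; em 590/665 nm).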

[12] = target: D(1A) dopamine receptor (Homo sapiens) (UniProt P21728); test: HTS Assay for Allosteric Agonists of the Human D1 Dopamine Receptor: Primary Screen for Agonists (AID 488981)
Outline: (§1)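 Calcium flux in an inducible, force-coupled HEK293 Trex D1 line (overnight at 30 C): agonist mode is the 180 s kinetic read after compound; potentiator mode is the following 180 s read after dopamine at EC20.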

[13] = target: D(1A) dopamine receptor (Homo sapiens) (UniProt P21728); test: HTS Assay for Allosteric Agonists of the Human D1 Dopamine Receptor: Primary Screen for Potentiators (AID 488982)
Outline: as §1

[14] = target: D(1A) dopamine receptor (Homo sapiens) (UniProt P21728); test: HTS Assay for Allosteric Agonists of the Human D1 Dopamine Receptor: Primary Screen for Antagonists (AID 488983);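 also: calcium flux response to an EC80 dopamine challenge measured with no-wash dye; nearly all actives have a fitted effect of over 65% in size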
Outline: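 Calcium-flux read-out in inducible HEK293 T-REx cells expressing D1, dye-loaded 30–90 min at room temperature. Kinetic reads: 180 s after compound (agonist phase), then 180 s after an EC80 dopamine challenge.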

[15] = Validation screen for small molecules that induce genotoxicity in human embryonic kidney (HEK293T) cells expressing luciferase-tagged ELG1 (AID 493106)
Outline: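 ELG1-luciferase reporter readout (ONE-Glo, 30 min, room temperature) after 16 hr compound treatment at 37 °C of HEK293T cells at 2,000 per well. Rising luminescence flags genotoxic stress.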

[16] = target: ATPase family AAA domain-containing protein 5 (Homo sapiens) (UniProt Q96QE3); test: Validation screen for small molecules that inhibit ELG1-dependent DNA repair in human embryonic kidney (HEK293T) cells expressing luciferase-tagged ELG1 (AID 493107); also: potency is read from the fitted curve at half-maximal effect; nearly all actives have a fitted effect of over 70% in size
Outline: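 Luciferase read-out, ONE-Glo, 30 min at room temperature, follows 16 h co-exposure at 37 C of compound and the DNA-damaging agent 5-fluorouridine. Cells: HEK293T with ELG1-luciferase fusion, 2,000 per well, DMSO as vehicle.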

[17] = target: Transient receptor potential cation channel subfamily V member 1 (Homo sapiens) (UniProt Q8NER1); test: HTS Assay for Compounds that Act as Enhancers of the Vanilloid Receptor 1 (AID 488979)
Outline: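 Calcium influx kinetics via Fluo-8 (480/520 nm) in TRPV1-expressing cells, 2000/well cultured overnight at 35.5C. Compound-alone read 3 min (agonist phase), followed by EC20 capsaicin challenge for 2 min (enhancer phase).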

[18] = target: Thyrotropin receptor (Homo sapiens) (UniProt P16473); test: qHTS Assay for Antagonists of the Thyroid Stimulating Hormone Receptor (AID 488980); also: series mostly up to about 58 µM
Outline: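 HEK293 cells transfected with human TSHR, suspended in HEPES-buffered HBSS with 70 uM RO 20-1724, were treated with compounds plus TSH at EC80 (4 nM final). cAMP was measured by competitive HTRF (cryptate anti-cAMP antibody, cAMP-d2 acceptor).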

[19] = target: Thyrotropin-releasing hormone receptor (Homo sapiens) (UniProt P34981); test: qHTS for Small Molecule Agonists and Allosteric Enhancers of Human TRH Receptor: Validation Screen for Agonists (AID 493127;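 active = calcium activation more than 3 SD above the typical response in the agonist read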;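 also: intracellular calcium rise by fluo-8 fluorescence before TRH EC20 addition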); settings: TRH receptor agonist cell assay; at 2 µM; active compounds read high
Outline: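 Compound-evoked intracellular calcium release in fluo-8-loaded TRHR cells, read kinetically on FDSS (Ex 480/Em 530, 1 s/cycle) after 23 nL pintool transfer. Agonist phase preceded 10 nM TRH EC20 addition.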

[20] = target: ATP-dependent 6-phosphofructokinase (Trypanosoma brucei brucei) (UniProt O15648); test: qHTS Assay to Find Inhibitors of T. brucei phosphofructokinase: hit validation (AID 492961);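 also: luminescence reports ADP formed as PFK phosphorylates fructose-6-phosphate with ATP; series mostly up to about 51 µM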
Outline: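 ADP-Glo luminescence read-out of ADP formed by 1.25 nM PFK from 0.1 mM ATP and 0.5 mM F6P (TEA pH 8.0, 45 min, RT). Compounds titrated; activity normalized to no-enzyme and full-enzyme controls.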

D(1A) dopamine receptor (Homo sapiens), sequence (P21728 whole entry, looked up): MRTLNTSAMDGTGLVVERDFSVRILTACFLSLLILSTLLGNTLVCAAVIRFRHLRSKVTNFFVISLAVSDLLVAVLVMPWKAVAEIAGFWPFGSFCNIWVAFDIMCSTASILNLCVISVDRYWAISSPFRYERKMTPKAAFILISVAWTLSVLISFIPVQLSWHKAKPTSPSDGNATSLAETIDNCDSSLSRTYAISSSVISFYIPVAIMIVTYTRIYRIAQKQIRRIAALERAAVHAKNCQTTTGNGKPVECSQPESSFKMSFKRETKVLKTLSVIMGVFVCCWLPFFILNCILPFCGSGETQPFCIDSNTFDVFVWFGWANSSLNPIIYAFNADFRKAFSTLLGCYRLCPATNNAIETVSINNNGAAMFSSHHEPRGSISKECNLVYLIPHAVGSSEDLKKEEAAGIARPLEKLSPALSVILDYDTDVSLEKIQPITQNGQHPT
Thioredoxin reductase 1, cytoplasmic (Rattus norvegicus), sequence (O89049 whole entry, looked up): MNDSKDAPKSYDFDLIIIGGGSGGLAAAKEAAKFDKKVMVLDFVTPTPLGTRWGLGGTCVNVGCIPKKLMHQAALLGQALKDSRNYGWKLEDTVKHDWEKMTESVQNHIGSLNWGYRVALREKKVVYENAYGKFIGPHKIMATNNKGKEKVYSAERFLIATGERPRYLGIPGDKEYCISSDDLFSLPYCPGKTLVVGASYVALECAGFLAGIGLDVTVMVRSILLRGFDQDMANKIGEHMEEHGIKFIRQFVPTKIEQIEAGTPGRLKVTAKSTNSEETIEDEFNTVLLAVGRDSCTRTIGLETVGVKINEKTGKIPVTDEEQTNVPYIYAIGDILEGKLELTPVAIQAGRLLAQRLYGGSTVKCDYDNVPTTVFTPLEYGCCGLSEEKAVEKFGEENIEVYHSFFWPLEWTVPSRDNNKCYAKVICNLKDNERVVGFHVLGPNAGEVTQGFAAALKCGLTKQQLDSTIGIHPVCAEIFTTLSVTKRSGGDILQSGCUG
M-phase phosphoprotein 8 (Homo sapiens), sequence (Q99549 whole entry, looked up): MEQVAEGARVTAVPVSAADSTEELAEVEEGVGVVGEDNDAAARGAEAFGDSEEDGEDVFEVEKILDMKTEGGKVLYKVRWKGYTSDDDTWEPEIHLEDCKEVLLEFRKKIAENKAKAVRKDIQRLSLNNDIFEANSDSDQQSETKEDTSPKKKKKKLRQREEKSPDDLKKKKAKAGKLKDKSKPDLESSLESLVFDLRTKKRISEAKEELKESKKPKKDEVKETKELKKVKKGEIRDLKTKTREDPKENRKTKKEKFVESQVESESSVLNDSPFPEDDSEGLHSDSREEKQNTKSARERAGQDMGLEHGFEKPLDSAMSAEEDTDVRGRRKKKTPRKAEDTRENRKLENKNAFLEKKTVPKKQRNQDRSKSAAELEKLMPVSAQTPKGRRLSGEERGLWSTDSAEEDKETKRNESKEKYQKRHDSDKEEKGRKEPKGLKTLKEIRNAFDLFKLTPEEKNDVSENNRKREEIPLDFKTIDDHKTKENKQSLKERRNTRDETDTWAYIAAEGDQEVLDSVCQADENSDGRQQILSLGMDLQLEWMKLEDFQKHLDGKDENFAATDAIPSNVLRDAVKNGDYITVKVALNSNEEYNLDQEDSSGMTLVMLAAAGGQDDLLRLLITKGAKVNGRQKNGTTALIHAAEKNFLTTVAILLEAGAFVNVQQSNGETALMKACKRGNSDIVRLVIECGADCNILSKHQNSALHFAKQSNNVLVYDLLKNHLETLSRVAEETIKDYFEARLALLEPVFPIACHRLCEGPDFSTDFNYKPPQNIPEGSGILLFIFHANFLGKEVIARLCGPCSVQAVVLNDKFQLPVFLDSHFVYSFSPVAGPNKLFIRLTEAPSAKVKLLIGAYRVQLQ
ATP-dependent 6-phosphofructokinase (Trypanosoma brucei brucei), sequence (O15648 whole entry, looked up): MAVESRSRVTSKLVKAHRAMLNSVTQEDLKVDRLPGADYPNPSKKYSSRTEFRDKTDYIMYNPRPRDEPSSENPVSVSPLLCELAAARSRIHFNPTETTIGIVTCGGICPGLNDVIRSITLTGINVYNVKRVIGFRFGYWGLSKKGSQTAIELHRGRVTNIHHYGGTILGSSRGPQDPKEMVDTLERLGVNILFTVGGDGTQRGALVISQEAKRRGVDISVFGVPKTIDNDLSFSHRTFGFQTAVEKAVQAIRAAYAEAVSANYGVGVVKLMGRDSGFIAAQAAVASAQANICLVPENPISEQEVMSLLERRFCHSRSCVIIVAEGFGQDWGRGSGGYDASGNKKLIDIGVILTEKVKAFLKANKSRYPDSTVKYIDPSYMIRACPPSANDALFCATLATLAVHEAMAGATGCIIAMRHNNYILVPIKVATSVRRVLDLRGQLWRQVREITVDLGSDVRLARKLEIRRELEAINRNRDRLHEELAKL
Chromobox protein homolog 1 (Homo sapiens), sequence (P83916 whole entry, looked up): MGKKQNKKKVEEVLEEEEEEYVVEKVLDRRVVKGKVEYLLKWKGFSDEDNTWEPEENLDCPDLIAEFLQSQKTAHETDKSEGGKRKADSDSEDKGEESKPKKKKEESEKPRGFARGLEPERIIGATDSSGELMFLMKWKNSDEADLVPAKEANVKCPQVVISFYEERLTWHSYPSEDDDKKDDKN
Tumor susceptibility gene 101 protein (Homo sapiens), sequence (Q99816 whole entry, looked up, the tested form may be a part): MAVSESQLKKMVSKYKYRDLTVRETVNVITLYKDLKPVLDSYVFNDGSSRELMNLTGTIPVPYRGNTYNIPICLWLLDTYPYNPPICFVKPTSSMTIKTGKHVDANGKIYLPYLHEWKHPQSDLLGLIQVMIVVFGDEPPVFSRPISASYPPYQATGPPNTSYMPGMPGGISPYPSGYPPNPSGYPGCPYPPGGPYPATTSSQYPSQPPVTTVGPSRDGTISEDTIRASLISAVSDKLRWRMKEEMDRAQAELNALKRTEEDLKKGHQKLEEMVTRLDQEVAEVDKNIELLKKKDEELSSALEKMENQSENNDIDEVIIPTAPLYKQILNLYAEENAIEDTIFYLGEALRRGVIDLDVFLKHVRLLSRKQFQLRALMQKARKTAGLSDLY
Beta-2 adrenergic receptor (Homo sapiens), sequence (P07550 whole entry, looked up): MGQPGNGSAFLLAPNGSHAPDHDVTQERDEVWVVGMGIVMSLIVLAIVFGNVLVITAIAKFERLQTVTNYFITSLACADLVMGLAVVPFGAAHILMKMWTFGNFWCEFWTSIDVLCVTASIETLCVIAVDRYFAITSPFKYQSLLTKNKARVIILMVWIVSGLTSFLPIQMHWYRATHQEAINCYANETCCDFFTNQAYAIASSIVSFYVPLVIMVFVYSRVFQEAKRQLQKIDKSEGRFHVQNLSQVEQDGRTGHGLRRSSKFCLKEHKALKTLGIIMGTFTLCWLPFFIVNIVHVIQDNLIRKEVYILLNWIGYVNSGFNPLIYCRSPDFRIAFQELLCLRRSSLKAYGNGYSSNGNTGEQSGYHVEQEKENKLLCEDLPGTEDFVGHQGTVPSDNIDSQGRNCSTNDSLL
Methanococcus maripaludis chaperonin (MmCpn), sequence (Q6LX38 1-543): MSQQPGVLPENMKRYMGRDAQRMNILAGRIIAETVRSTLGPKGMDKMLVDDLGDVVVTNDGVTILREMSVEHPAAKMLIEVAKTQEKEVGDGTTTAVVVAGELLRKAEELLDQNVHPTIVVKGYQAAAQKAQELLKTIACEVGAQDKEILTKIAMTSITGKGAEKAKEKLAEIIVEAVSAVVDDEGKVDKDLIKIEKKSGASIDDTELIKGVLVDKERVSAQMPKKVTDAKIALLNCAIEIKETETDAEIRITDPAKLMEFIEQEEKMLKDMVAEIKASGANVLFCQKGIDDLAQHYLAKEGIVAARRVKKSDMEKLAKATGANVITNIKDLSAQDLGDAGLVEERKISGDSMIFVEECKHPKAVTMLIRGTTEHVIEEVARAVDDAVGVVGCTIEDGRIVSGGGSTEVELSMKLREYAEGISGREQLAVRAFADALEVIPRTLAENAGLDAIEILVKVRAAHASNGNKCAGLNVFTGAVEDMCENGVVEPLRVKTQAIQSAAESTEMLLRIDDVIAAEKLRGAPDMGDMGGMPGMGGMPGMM
Flap endonuclease 1 (Homo sapiens), sequence (P39748 whole entry, looked up): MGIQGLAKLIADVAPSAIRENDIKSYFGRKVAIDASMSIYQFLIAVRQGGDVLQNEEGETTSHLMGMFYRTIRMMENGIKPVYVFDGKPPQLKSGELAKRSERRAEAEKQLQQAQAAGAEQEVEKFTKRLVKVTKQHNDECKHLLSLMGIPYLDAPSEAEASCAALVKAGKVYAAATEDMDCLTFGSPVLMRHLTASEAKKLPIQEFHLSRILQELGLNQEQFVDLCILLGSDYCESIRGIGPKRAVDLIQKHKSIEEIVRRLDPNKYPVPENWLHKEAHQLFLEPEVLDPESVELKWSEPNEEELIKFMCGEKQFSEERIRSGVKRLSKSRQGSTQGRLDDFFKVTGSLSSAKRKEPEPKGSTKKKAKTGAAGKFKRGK
Thyrotropin receptor (Homo sapiens), sequence (P16473 whole entry, looked up): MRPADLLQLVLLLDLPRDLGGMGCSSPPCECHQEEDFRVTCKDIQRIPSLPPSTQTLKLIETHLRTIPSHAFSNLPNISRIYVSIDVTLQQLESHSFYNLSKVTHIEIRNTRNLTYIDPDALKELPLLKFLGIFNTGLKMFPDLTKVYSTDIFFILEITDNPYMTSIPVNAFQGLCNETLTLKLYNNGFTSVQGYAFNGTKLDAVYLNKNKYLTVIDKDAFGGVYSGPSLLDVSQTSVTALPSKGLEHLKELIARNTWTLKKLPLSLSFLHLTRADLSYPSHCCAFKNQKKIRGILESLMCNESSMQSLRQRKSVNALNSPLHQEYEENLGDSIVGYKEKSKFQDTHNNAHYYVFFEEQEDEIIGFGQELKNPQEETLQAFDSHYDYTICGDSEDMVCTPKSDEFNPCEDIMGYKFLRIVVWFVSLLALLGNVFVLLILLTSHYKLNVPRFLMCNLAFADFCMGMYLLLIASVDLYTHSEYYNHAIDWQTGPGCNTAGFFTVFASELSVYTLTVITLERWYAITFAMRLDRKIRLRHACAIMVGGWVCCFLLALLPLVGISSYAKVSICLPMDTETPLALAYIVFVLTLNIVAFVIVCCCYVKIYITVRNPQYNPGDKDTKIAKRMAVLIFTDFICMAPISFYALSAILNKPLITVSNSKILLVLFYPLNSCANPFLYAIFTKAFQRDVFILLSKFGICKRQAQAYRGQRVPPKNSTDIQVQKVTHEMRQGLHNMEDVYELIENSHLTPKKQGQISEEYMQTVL

For `C[C@@H]1O[C@@H](O[C@H]2C[C@@H](O)[C@]3(CO)[C@H]4[C@H](O)C[C@]5(C)[C@@H](C6=CC(=O)OC6)CC[C@]5(O)[C@@H]4CC[C@]3(O)C2)[C@H](O)[C@H](O)[C@H]1O`, the outcome [1] was “inactive”, the outcome [2] was “inactive” and the outcome [3] was “inactive”. The Potency [4] was “inactive”, the Potency [5] was “inactive” and the outcome [6] was “inactive”. The Potency [7] was “inactive”, the Potency [8] was “inactive” and the Potency [9] was “inactive”. The Potency [10] was “inactive”, the outcome [11] was “inactive” and the Potency [12] was “inactive”. For the same compound, the Potency [13] was “inactive”, the Potency [14] was “inactive” and the Potency [15] was “inactive”. For the same compound, the Potency [16] was 92 nM (active).

In the case of `NCC(CC(=O)O)c1ccc(Cl)cc1` (configuration not stated), the outcome [1] is reported as “inactive”, the outcome [2] is reported as “inactive” and the outcome [3] is reported as “inactive”. The Potency [5] was “inactive”, the outcome [6] was “inactive” and the Potency [7] was “inactive”. For the same compound, the Potency [8] was “inactive”, the Potency [9] was “inactive” and the Potency [10] was “inactive”. For the same compound, the outcome [11] was “inactive”, the outcome [17] was “inactive” and the outcome [18] was “inactive”. For the same compound, the Potency [12] was “inactive”, the Potency [14] was “inactive” and the Potency [15] was “inactive”. The activation [19] was 0.125%.

In the case of `Cc1ccc(-c2nc3ccc(C)cn3c2CC(=O)N(C)C)cc1`, the outcome [20] is reported as “inactive”.

In the case of `CN(C)CCc1ccc(O)cc1`, the outcome [20] is reported as “inactive”.

For `OCCN1CCN(CCCN2c3ccccc3Sc3ccc(C(F)(F)F)cc32)CC1`, the Potency [5] was 3290 nM (active), the Potency [10] was 6 nM (active) and the Potency [13] was “inactive”.
